About 83,000 compounds went through this panel and 20% of them were active in at least one assay; those are over-represented in the sample as a whole.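 How to read the values: 0–100, growth inhibition (40 = 60% inhibited); 0, no net growth; -100 to 0, cell death (-40 = 40% of starting cells died; -100 = all dead).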 Values without a mark were called inactive. The source made the active and inactive calls. Rule for the calls: active = growth percent below 10; inactive = the rest.
Assays:
Experiment in all cases: NCI-60 one-dose screen, 48 h (100 = growth as untreated, 0 = no growth, -100 = all killed)
SR leukemia = conditions: 10 µM unless noted
RPMI-8226 leukemia = conditions: 10 µM unless noted
OVCAR-8 ovarian = conditions: 10 µM unless noted
OVCAR-5 ovarian = conditions: 10 µM unless noted
OVCAR-4 ovarian = conditions: 10 µM
SK-OV-3 ovarian = conditions: 10 µM unless noted
IGROV1 ovarian = conditions: 10 µM unless noted
OVCAR-3 ovarian = conditions: 10 µM unless noted
HS 578T breast = conditions: 10 µM unless noted
NCI/ADR-RES ovarian = conditions: 10 µM unless noted
T-47D breast = conditions: 10 µM unless noted
MDA-MB-435 melanoma = conditions: 10 µM unless noted
SW-620 colon = conditions: 10 µM unless noted
MCF7 breast = conditions: 10 µM unless noted
HCT-116 colon = conditions: 10 µM unless noted
HCC-2998 colon = conditions: 10 µM unless noted
KM12 colon = conditions: 10 µM unless noted

Row | SMILES | growth (SR leukemia) | growth (RPMI-8226 leukemia) | growth (OVCAR-8 ovarian) [%] | growth (OVCAR-5 ovarian) | growth (OVCAR-4 ovarian) | growth (SK-OV-3 ovarian) [%] | growth (IGROV1 ovarian) | growth (OVCAR-3 ovarian) | growth (HS 578T breast) [%] | growth (NCI/ADR-RES ovarian) | growth (T-47D breast) | growth (MDA-MB-435 melanoma) | growth (SW-620 colon) | growth (MCF7 breast) | growth (HCT-116 colon) | growth (HCC-2998 colon) | growth (KM12 colon)
1 | c1ccc(-c2n[nH]c(-c3ccccn3)n2)nc1 | 127% | 104% | 107 | 100% | 103% | 108 | 116% | 144% | 139 | 90.4% | 95.8% | 106% | 117% | 93.5% | 110% | 108% | 128%
2 | CCOC(=O)CC(c1ccccc1)C(C#N)c1ccccc1 (centres undefined) | 97.3% | 91.3% | 99.2 | 110% | 98.7% | 95.1 | 108% | 98.9% | 89.4 | 109% | 89.6% | 96.4% | 95.3% | 99.8% | 92% | 114% | 92.3%
3 | CCOc1ccc(/C=C(\C#N)c2cc3ccccc3[nH]2)cc1 | 18.2% | 79.7% | 65.4 | 76.5% | 82.5% | 67.8 | 56% | 41.9% | 66.4 | 26.1% | 39.7% | -28.8% (active) | 24.6% | 24.7% | 37.1% | 72.5% | 22.5%
4 | COc1ccc(-c2cc(-c3ccc(OC)c(OC)c3)nc(SCCCCCC(=O)NO)n2)cc1 | -1.05% (active) | 29.4% | 37.7 | 52.4% | 76.8% | 46.6 | 61.6% | 64.8% | 44.7 | 101% | -1.6% (active) | 40.7% | 32.8% | 54.4% | 14.6% | 86.7% | 63.9%
5 | COC(=O)[C@@H](NC(=O)NC(=O)NC(=O)CI)C(C)C | -46.6% (active) | 74.5% | 90.9 | 90.9% | 72.7% | 80.9 | 101% | 7.92% (active) | 86.8 | 101% | 44.8% | 90.5% | 9.83% (active) | 59.9% | 75% | 113% | 100%
6 | Cc1cc(C)c(O)c(CNCCCNCc2cc(C)cc(C)c2O)c1 | -30.5% (active) | 28.5% | 82.2 | 74.6% | 88.3% | 89.3 | 62% | 77% | 11.2 | 72.5% | 67.3% | 2.52% (active) | 71.8% | 38.2% | 51.6% | -51.4% (active) | 61.3%
7 | CCOC(=O)C(=Cc1ccccc1[N+](=O)[O-])C(=O)OCC | -10% (active) | 10.7% | 12.2 | -31.5% (active) | 24.7% | 62.4 | 37.8% | -20.7% (active) | 47.2 | -29.4% (active) | 25.5% | 15.6% | 19.2% | 10.4% | 7.82% (active) | 48.3% | -17.7% (active)
8 | Cc1ccc2c(c1)/C(=N\N=C/c1cn(C(C)C)c3ccccc13)C(=O)N2 | -9.77% (active) | 0.866% (active) | 54.5 | 70.2% | 37.7% | 89.2 | 48.1% | -2.36% (active) | 73.9 | 79% | 24.9% | 18.8% | 46.4% | 8.52% (active) | 28.1% | 49.4% | 73.7%
9 | Nc1ccc2c(c1)Cc1cc(NC(=O)C(F)(F)F)ccc1-2 | 101% | 88.3% | 102 | 114% | 109% | 89.8 | 114% | 99.5% | 119 | 104% | 81.8% | 102% | 105% | 60.1% | 108% | 105% | 97.7%
10 | COc1cc2c(cc1OC(C)=O)C(=O)CCCC2 | 121% | 109% | 98.3 | 103% | 95.1% | 117 | 78.8% | 114% | 84.3 | 97.7% | 101% | 102% | 95.8% | 92.3% | 82.6% | -10.1% (active) | 106%
11 | O=C(NCCCNC(=O)OCc1ccc2cccc(O)c2n1)OCc1ccc2cccc(O)c2n1 | 12.1% | 18.4% | 23 | 59.9% | 39.2% | 76.6 | 24.1% | 14.8% | 57.2 | 41.5% | 49.1% | 18.5% | 4.75% (active) | 19.3% | -46.3% (active) | 85.1% | 53.3%
12 | CC1Cc2c(Cl)ncnc2N(C)c2ccccc21 (centres undefined) | 6.5% (active) | 12.2% | 10.7 | 41.8% | 21.5% | 15.8 | 50.5% | 10.6% | 24.6 | 16.6% | 42.5% | 14.9% | 14% | 14.1% | 12.9% | 34.5% | 11.3%
13 | Cc1nc(Cl)c2c(n1)N(C)c1ccc(Cl)cc1C(C)C2 (centres undefined) | 83.2% | 66.8% | 95.9 | 101% | 83% | 86.3 | 92.7% | 98.7% | 42.5 | 95.8% | 71% | 85.9% | 86.5% | 95.6% | 80.1% | 98.6% | 92.4%
14 | NNC(=O)c1ccc(C(=O)NN)cc1 | 126% | 104% | 84.9 | 113% | 127% | 119 | 116% | 112% | 97.9 | 104% | 133% | 106% | 99.2% | 106% | 108% | 100% | 107%
15 | O=C1COCCN1c1ccc(NCc2cn(Cc3ccc(F)cc3)c3ccccc23)cc1 | 94.4% | 41.7% | 70.5 | -40.3% (active) | -6.07% (active) | 20.3 | -18.9% (active) | 3.96% (active) | 72 | 72.1% | -19.8% (active) | 99.1% | 28.1% | 4.76% (active) | 6.21% (active) | 81.9% | 98.6%
16 | CCCOc1ccc(-c2nc(-c3ccc(N)cc3)cs2)cc1 | 73.9% | 96.6% | 87 | 108% | 100% | 105 | 94.8% | 145% | 130 | 97.9% | 84.9% | 107% | 113% | 86% | 95.5% | 114% | 115%
17 | Oc1c(CNCCNCc2cc(Cl)cc(Cc3ccccc3)c2O)cc(Cl)cc1Cc1ccccc1 | 5.69% (active) | 20.8% | 14.3 | 52.9% | 27.1% | 15.4 | 12.8% | 29.5% | 40.7 | 8.69% (active) | 26.1% | 22.8% | 29.6% | 17.4% | 18.6% | 20.2% | 20.5%

From PubChem BioAssay (NCI)
